Results reported in PubChem BioAssay (Tox21).
Records with an inconclusive call do not appear. Where a call stands in place of a potency, no number is given. Values without a mark were called inactive. Activity calls are given as the source filed them. Unless noted, the call rests on the fitted dose curve; in most records, active means well fitted curve in the direction sought with a large enough effect in the repeat runs; inconclusive means weak or mixed curves; inactive means no such curve, though single readings can be large; an effect the other way counts as inactive or inconclusive.

What was measured:
[1] = qHTS assay to identify small molecule antagonists of the thyroid receptor (TR) signaling pathway - cell viability counter screen (AID 743064); further: nearly all actives have a fitted effect of over 50% in size; further: potency means the concentration at half of the fitted maximal effect
Method in brief: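 Counter screen for cytotoxicity: compound plus T3 (1 nM final) on GH3.TRE-Luc cells, 23.5 h at 37 °C, then fluorescence viability readout with CellTiter-Fluor.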

[2] = qHTS assay to identify small molecule antagonists of the thyroid receptor (TR) signaling pathway (AID 743065); further: nearly all actives have a fitted effect of over 55% in size; further: potency means the concentration at half of the fitted maximal effect
Method in brief: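 GH3.TRE-Luc rat pituitary cells carrying two TR response elements driving luciferase were plated for 4 h, given compound plus 1 nM T3 (final), and incubated 23.5 h at 37 C. ONE-Glo luminescence measured reporter inhibition; CellTiter-Fluor fluorescence tracked cytotoxicity.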

[3] = system: thyroid hormone receptor (rat, GH3 cells); assay: qHTS assay to identify small molecule agonists of the thyroid receptor (TR) signaling pathway (AID 743066; calls by dose curve)
[4] = biological target: Estrogen receptor (Homo sapiens) (UniProt P03372); assay: qHTS assay to identify small molecule antagonists of the estrogen receptor alpha (ER-alpha) signaling pathway (AID 743069; active means well fitted curve in the direction sought with a large enough effect in the signal ratio in the repeat runs, not every such curve was filed as active; the % refers to the signal ratio)
Sequence of Estrogen receptor (Homo sapiens) (P03372 whole entry, looked up): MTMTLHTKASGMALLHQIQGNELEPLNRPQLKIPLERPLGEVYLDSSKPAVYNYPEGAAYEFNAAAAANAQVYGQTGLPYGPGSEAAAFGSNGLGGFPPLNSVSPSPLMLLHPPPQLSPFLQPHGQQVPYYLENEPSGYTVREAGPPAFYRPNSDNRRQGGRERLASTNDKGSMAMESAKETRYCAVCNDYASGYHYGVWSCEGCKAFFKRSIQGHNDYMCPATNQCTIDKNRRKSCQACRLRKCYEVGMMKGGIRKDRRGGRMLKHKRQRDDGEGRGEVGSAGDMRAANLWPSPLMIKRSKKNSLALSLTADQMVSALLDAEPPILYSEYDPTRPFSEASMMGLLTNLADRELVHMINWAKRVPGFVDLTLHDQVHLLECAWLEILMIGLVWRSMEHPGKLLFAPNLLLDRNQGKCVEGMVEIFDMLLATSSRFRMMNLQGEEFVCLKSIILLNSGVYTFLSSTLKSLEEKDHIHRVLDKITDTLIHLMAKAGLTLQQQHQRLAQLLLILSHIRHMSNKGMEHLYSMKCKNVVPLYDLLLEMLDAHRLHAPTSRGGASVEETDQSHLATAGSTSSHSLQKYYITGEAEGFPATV
Method in brief: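 Estradiol-stimulated ER-alpha-UAS-bla HEK293 cells, 18 hr compound exposure at 37C. LiveBLAzer B/G substrate, 2 hr RT, fluorescence read.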

[5] = qHTS assay to identify small molecule antagonists of the estrogen receptor alpha (ER-alpha) signaling pathway - cell viability counter screen (AID 743074; calls by dose curve;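 further: HEK293 cells carrying ER-alpha-UAS-bla reporter stimulated with 17beta-estradiol; nearly all actives have a fitted effect of over 45% in size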)
[6] = biological target: Estrogen receptor (Homo sapiens) (UniProt P03372); assay: qHTS assay to identify small molecule agonists of the estrogen receptor alpha (ER-alpha) signaling pathway (AID 743075; calls by dose curve;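 further: HEK293 GripTite cells with ER-alpha and UAS-driven beta-lactamase reporter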)
[7] = qHTS assay to identify small molecule antagonists of the estrogen receptor alpha (ER-alpha) signaling pathway using the BG1 cell line (AID 743080; calls by dose curve;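 further: BG1 cells stimulated with 17beta-estradiol alongside compound; nearly all actives have a fitted effect of over 25% in size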; further: potency means the concentration at half of the fitted maximal effect)
Method in brief: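 Seeding, 24 h rest, compound transfer from DMSO, 17beta-estradiol addition, 21.5 h incubation, CellTiter-Fluor (30 min, 37 C), then ONE-Glo (30 min, room temperature): this sequence was run on BG1-Luc-4E2 reporter cells.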

[8] = qHTS assay to identify small molecule antagonists of the estrogen receptor alpha (ER-alpha) signaling pathway using the BG1 cell line - cell viability counter screen (AID 743081);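 further: compound given together with 17beta-estradiol as the ER stimulus; series mostly up to about 70 µM; nearly all actives have a fitted effect of over 45% in size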
Aromatase (Homo sapiens) = Aromatase (Homo sapiens) (UniProt P11511); assay: qHTS assay to identify aromatase inhibitors (AID 743083); further: series mostly up to about 70 µM; nearly all actives have a fitted effect of over 55% in size
Sequence of Aromatase (Homo sapiens) (P11511 whole entry, looked up): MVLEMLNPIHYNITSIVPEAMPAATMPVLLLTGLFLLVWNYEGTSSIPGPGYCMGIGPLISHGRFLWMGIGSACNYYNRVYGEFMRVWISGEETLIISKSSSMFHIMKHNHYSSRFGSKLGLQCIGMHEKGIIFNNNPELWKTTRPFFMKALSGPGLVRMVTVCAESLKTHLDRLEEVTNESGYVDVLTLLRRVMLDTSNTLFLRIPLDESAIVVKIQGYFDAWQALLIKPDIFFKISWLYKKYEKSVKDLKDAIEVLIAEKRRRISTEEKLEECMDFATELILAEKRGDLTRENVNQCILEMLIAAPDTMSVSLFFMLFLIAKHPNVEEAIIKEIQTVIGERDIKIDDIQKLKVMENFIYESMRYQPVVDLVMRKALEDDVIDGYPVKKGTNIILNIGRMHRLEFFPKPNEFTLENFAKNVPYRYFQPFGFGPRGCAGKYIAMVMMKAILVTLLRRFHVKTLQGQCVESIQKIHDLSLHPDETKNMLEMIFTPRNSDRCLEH

[9] = qHTS assay to identify aromatase inhibitors - cell viability counter screen (AID 743084);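 further: cells stimulated with testosterone during compound exposure; nearly all actives have a fitted effect of over 55% in size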; further: potency means the concentration at half of the fitted maximal effect
[10] = qHTS assay to identify small molecule that activate the aryl hydrocarbon receptor (AhR) signaling pathway - cell viability counter screen (AID 743086);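 further: HepG2 liver cells carrying the AhR DRE luciferase reporter; series mostly up to about 70 µM; nearly all actives have a fitted effect of over 45% in size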
Method in brief: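 HepG2-AhR-luc (HG2L7.5c1) cells, 4000/well, were preincubated 5 h at 37C, exposed to compound in qHTS format for 24 hr at 37C, then given CellTiter-Fluor for 30 min; viability was read as fluorescence in the reporter wells.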

[11] = biological target: Peroxisome proliferator-activated receptor gamma (Homo sapiens) (UniProt P37231); assay: qHTS assay to identify small molecule agonists of the peroxisome proliferator-activated receptor gamma (PPARg) signaling pathway (AID 743094; active means well fitted activation curve with a large enough effect in the signal ratio in the repeat runs, not every such curve was filed as active; the % refers to the signal ratio; further: potency means the concentration at half of the fitted maximal effect)
Sequence of Peroxisome proliferator-activated receptor gamma (Homo sapiens) (P37231 whole entry, looked up): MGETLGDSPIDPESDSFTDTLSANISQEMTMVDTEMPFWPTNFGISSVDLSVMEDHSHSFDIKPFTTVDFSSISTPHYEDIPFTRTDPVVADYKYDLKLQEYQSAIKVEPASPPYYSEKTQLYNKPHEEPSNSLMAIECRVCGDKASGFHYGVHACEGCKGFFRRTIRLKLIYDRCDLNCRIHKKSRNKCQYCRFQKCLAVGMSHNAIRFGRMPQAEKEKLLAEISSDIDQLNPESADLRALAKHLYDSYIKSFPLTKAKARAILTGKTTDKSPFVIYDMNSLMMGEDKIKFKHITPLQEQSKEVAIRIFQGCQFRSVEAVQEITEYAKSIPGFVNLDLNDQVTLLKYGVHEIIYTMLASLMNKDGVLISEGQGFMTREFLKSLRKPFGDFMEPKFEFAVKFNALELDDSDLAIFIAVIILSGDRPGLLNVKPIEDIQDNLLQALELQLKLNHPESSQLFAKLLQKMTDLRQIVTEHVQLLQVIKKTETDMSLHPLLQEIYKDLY
Method in brief: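 GeneBLAzer PPARg UAS-bla HEK293H cells were plated, rested 5 h, then exposed to compounds for 17 h at 37C. Beta-lactamase activity was read by LiveBLAzer B/G FRET substrate fluorescence after 1 h at room temperature.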

[12] = qHTS assay to identify small molecule antagonists of the peroxisome proliferator-activated receptor gamma (PPARg) signaling pathway - cell viability counter screen (AID 743194); further: nearly all actives have a fitted effect of over 55% in size
Method in brief: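 PPARg-UAS-bla HEK293H cells were plated, rested 5 h at 37 C, then treated with compounds plus rosiglitazone (50 nM final) for 17 h at 37 C; viability was then read by CellTiter-Glo luminescence after 30 min at room temperature.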

[13] = qHTS assay for small molecule agonists of the antioxidant response element (ARE) signaling pathway - cell viability counter screen (AID 743203; calls by dose curve; further: nearly all actives have a fitted effect of over 55% in size)
Method in brief: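 ARE-bla HepG2 cells were plated, rested 5 h at 37C/5% CO2, then exposed to compounds in DMSO for 16 h. Viability was read as CellTiter-Glo luminescence after 30 min at room temperature, in the same wells as the ARE screen.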

[14] = qHTS assay for small molecule activators of the heat shock response signaling pathway - cell viability counter screen (AID 743209); further: nearly all actives have a fitted effect of over 50% in size
Method in brief: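 HSE-bla HeLa cells plated overnight, then exposed to Tox21 compounds (23 nL in DMSO) for 5 h at 37 C. After the bla reporter read, CellTiter-Glo was added in the same wells and luminescence read after 30 min at room temperature.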

[15] = biological target: Estrogen receptor (Homo sapiens) (UniProt P03372); assay: qHTS assay to identify small molecule agonists of the estrogen receptor alpha (ER-alpha) signaling pathway using the BG1 cell line (AID 743079); further: nearly all actives have a fitted effect of over 20% in size
[16] = qHTS assay for small molecule activators of the heat shock response signaling pathway (AID 743210; active means well fitted activation curve with a large enough effect in the signal ratio in the repeat runs, with a control signal flat, not every such curve was filed as active; the % refers to the signal ratio;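 further: HeLa cells with beta-lactamase reporter driven by heat shock elements; series mostly up to about 63 µM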)
Method in brief: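 Reporter gene assay: HeLa cells stably bearing an HSE-bla construct, compound treatment 5 h at 37 C, LiveBLAzer substrate 2.5 h at RT, fluorescence intensity.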

[17] = qHTS assay for small molecule agonists of the antioxidant response element (ARE) signaling pathway (AID 743202; active means well fitted activation curve with a large enough effect in the signal ratio in the repeat runs, not every such curve was filed as active; the % refers to the signal ratio)
Method in brief: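 Compounds delivered in DMSO to ARE-bla HepG2 cells (2,000 cells/well, pre-incubated 5 h) and left 16 h at 37 C. LiveBLAzer B/G FRET substrate then added for 2 h at RT before fluorescence reading.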

[18] = biological target: Aryl hydrocarbon receptor (Homo sapiens) (UniProt P35869); assay: qHTS assay to identify small molecule that activate the aryl hydrocarbon receptor (AhR) signaling pathway (AID 743085);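 further: HG2L7.5c1 human HepG2 liver cells with stably integrated DRE-driven firefly reporter; series mostly up to about 70 µM; nearly all actives have a fitted effect of over 15% in size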
Sequence of Aryl hydrocarbon receptor (Homo sapiens) (P35869 whole entry, looked up): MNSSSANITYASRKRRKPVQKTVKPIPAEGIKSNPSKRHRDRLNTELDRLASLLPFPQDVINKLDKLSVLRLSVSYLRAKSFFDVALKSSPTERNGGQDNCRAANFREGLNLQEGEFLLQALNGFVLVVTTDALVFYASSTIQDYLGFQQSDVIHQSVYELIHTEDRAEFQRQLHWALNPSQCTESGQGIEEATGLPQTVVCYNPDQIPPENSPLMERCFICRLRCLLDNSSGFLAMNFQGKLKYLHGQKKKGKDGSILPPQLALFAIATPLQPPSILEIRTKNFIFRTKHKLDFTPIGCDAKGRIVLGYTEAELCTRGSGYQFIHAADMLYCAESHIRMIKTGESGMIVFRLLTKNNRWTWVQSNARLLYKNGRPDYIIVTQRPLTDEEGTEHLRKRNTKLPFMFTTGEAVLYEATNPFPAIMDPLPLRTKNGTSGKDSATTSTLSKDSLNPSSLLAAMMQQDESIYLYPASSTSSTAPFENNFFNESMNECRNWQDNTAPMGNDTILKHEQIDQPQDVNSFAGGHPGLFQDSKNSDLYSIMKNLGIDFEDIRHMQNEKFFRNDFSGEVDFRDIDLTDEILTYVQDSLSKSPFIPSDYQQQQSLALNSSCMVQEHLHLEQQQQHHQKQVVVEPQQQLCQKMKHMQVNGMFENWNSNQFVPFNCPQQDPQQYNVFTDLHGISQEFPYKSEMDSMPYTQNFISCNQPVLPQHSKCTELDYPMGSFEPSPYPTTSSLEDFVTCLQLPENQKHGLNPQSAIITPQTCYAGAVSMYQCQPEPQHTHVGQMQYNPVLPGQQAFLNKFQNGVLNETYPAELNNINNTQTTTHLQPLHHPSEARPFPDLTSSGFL
Method in brief: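 Measured in HG2L7.5c1 cells: CellTiter-Fluor signal (30 min incubation, 37C) for viability, then luciferase luminescence (30 min, room temperature). Compound contact time was 24 h at 37C, following a 5 h pre-incubation.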

[19] = biological target: Peroxisome proliferator-activated receptor gamma (Homo sapiens) (UniProt P37231); assay: qHTS assay to identify small molecule antagonists of the peroxisome proliferator-activated receptor gamma (PPARg) signaling pathway (AID 743191; calls by dose curve; further: series mostly up to about 63 µM; nearly all actives have a fitted effect of over 30% in size)
Method in brief: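 GeneBLAzer PPARg UAS-bla HEK293H cells carrying a UAS-driven beta-lactamase reporter were plated at 3000 cells/well, preincubated 5 h at 37C, then given compound for 17 h at 37C; LiveBLAzer B/G FRET substrate was read after 1 h at room temperature.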

Compound	Potency [1]	Potency [2]	Potency [3]	Potency [4]	outcome [5]	Potency [6]	Potency [7]	Potency [8]	Potency (Aromatase (Homo sapiens))	Potency [9]	Potency [10]	Potency [11]	Potency [12]	Potency [13]	Potency [14]	Potency [15]	outcome [16]	Potency [17]	Potency [18]	Potency [19]
COc1ccc(OC)c(OC)c1	inactive	inactive	inactive	inactive	inactive	inactive	inactive	inactive	inactive	inactive	inactive	inactive	inactive	inactive	inactive					
CN(C)CCCOc1nn(Cc2ccccc2)c2ccccc12	8.04 µM (active)	9.02 µM (active)	inactive	inactive	inactive	inactive	inactive	inactive	inactive	inactive	inactive	inactive	inactive	inactive	inactive	inactive	inactive			
N#CCCNCCC#N	inactive	inactive	inactive	inactive	inactive	inactive	inactive	inactive		inactive	inactive	inactive	inactive	inactive	inactive	inactive	inactive	inactive		
Cc1nc2ccccc2n1Cc1ccc(Cl)cc1	inactive	6.68 µM (active)	inactive	inactive		inactive	2.37 µM (active)		inactive	inactive		inactive	inactive		inactive		inactive		inactive	
CCCCCCCCN(C)C	inactive	inactive	inactive	inactive	inactive	inactive	inactive	inactive	inactive	inactive	inactive	inactive		inactive	inactive	inactive		inactive		
CC1=CC(=O)/C(=C(/C)O)C(=O)O1	inactive	inactive	inactive	inactive	inactive	inactive	inactive	inactive	inactive	inactive	inactive	inactive	inactive	inactive	inactive		inactive	inactive		
Nc1nc(N)c(-c2ccccc2)s1	inactive	inactive	inactive		inactive			inactive	inactive	inactive	inactive	inactive		inactive	inactive		inactive	inactive	inactive	
CCCCC(CC)(CO)CO	inactive	inactive	inactive		inactive			inactive	inactive	inactive	inactive	inactive	inactive	inactive	inactive		inactive	inactive	inactive	
Cc1ccccn1	inactive	inactive	inactive		inactive			inactive	inactive	inactive	inactive		inactive	inactive	inactive		inactive	inactive		
CCCCCCCCCCCCCCCCCBr	inactive	inactive	inactive		inactive			inactive	inactive	inactive	inactive	inactive		inactive	inactive			inactive		inactive
Cn1c(NCCN(CCO)CCCc2ccc([N+](=O)[O-])cc2)cc(=O)n(C)c1=O	inactive	inactive	inactive		inactive			inactive	inactive	inactive	inactive	inactive		inactive	inactive			inactive		
C=CC(=O)OCCOC(=O)CCC(=O)O	inactive	inactive	inactive		inactive			inactive		61.1 µM (active)	inactive	54.9 µM (active)	inactive	inactive	inactive		inactive		inactive	
CNS(=O)(=O)Cc1ccc2[nH]cc(CCN(C)C)c2c1	inactive	inactive	inactive		inactive			inactive	inactive	inactive	inactive	inactive	inactive	inactive	inactive		inactive	inactive	inactive	inactive
COC(=O)CSc1cc(N=c2sc(=O)n3n2CCCC3)c(F)cc1Cl	inactive	inactive	inactive		inactive			inactive	inactive	inactive	inactive	inactive	inactive	inactive	inactive		inactive			
Cc1ccc(C)o1	inactive	inactive	inactive		inactive			inactive	inactive	inactive	inactive	inactive		inactive	inactive		inactive	inactive	inactive	inactive
